Results taken from PubChem BioAssay AID504757 (Sanford-Burnham Center for Chemical Genomics, 2011).
This is one part of the list. Active and inactive are the calls of the source. Cut-off read from the data, not from the text of the source: active = inhibition above about 39%; inactive = the rest.

Biological target: Cysteine protease ATG4B (Homo sapiens) (UniProt Q9Y4P1)
Assay: ATG4B protease inhibitors, retest, confirmation, biochemical, fluorescence, single concentration (AID 504757)
Settings: ATG4B protease fluorescent substrate cleavage assay; at 8.33 µM; hits give high values

Cysteine protease ATG4B (Homo sapiens), sequence (Q9Y4P1 whole entry, looked up): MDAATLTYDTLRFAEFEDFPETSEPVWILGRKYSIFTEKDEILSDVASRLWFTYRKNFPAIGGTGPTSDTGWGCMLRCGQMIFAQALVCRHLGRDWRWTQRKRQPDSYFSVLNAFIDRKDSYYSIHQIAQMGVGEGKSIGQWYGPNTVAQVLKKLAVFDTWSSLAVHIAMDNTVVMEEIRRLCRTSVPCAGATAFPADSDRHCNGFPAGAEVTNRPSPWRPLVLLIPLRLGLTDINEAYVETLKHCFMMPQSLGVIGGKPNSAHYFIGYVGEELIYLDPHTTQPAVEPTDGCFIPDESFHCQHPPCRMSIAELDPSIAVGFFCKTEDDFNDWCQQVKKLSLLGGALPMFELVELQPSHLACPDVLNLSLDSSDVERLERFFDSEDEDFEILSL

inhibition, active:
COc1ccc(/C=C2/SC(=O)N(CCCCCC(=O)Nc3ccccc3C(=O)O)C2=S)cc1 56.7%
CCCC1=Nc2cc(C(=O)NCc3ccco3)ccc2Sc2ccccc21 54.3%
OC(CNCc1ccc(Cl)c(Cl)c1)c1ccccc1 (stereo not given) 73.9%
Cc1ccc(-c2cc(C(=O)N3CCc4ccccc4C3)no2)cc1 66.7%
Cc1ccc(N=C2NC(=O)/C(=C/C=C/c3ccco3)S2)cc1C 66.8%
